Experiments:
Assay in all cases: DAPPL (digital affinity profiling via proximity ligation, sequencing); 10 mM Tris-HCl pH 7.5, 50 mM NaCl, 1 mM DTT, 4% glycerol, room temperature, 30 min; GST-TFs on glutathione beads, 16-mer random dsDNA library, 0.1% formaldehyde crosslink after washing; high values mean tight binding
Settings in all cases: protein: recombinant; tags: N-terminal GST; dsDNA, one strand shown
[1] = target: T1, FLI1 (Homo sapiens, UniProt Q01543 1-452)
T1 sequence: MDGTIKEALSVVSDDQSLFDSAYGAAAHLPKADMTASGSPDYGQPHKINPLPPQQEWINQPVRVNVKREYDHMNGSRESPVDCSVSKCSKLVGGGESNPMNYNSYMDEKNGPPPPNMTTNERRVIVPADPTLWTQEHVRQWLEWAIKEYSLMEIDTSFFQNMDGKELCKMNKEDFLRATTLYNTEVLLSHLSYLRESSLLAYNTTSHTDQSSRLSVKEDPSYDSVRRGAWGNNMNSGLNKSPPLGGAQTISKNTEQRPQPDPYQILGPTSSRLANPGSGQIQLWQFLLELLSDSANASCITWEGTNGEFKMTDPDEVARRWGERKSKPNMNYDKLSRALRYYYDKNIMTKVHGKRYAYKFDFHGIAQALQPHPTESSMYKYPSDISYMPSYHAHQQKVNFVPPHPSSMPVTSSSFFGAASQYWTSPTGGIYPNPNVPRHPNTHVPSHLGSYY
Method in brief: (§1)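 The binding signal reported is, for every hexamer, its read frequency for a factor over its read frequency for the tag-only sample. Reads came from pools of yeast-expressed, GST-fused human transcription factors on glutathione beads, barcoded with DNA and mixed with that sample, which were incubated with 200 nmole of a random double-stranded 16-mer DNA library in Tris/NaCl/DTT/glycerol buffer at room temperature for 30 min. After washing, the pools were crosslinked with 0.1% formaldehyde, proximity-ligated with BsaI/T4 ligase for 1 h at 37 °C, PCR-amplified and sequenced on an Illumina NextSeq500.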

[2] = target: T2, ELK1 (Homo sapiens, UniProt P19419 1-428)
T2 sequence: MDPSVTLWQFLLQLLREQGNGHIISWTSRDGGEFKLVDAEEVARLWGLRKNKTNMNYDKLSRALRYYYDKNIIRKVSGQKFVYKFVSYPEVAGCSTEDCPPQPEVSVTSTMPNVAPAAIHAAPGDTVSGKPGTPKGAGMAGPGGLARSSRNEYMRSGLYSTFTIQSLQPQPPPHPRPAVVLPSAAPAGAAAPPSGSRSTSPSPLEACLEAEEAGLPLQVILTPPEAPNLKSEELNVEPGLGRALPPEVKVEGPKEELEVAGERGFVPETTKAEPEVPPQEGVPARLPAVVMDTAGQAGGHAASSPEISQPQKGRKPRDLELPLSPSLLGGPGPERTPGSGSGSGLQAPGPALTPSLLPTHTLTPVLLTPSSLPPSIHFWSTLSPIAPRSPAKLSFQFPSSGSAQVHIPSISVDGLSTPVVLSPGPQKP
Method in brief: as §1

[3] = target: T3, GABPA (Homo sapiens, UniProt Q06546 1-454)
T3 sequence: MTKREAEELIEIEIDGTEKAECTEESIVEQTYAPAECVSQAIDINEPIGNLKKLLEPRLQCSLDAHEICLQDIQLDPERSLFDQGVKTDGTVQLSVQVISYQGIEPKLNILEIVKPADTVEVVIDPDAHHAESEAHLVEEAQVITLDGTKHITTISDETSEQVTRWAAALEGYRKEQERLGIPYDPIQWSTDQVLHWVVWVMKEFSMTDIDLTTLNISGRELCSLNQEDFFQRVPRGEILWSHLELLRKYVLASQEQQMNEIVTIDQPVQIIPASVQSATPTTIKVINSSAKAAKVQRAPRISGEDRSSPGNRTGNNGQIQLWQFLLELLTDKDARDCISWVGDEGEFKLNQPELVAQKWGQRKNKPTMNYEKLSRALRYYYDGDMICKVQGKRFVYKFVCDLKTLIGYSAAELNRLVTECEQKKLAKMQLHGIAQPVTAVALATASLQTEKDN
Method in brief: as §1

[4] = target: T4, ERG (Homo sapiens, UniProt P11308 1-479)
T4 sequence: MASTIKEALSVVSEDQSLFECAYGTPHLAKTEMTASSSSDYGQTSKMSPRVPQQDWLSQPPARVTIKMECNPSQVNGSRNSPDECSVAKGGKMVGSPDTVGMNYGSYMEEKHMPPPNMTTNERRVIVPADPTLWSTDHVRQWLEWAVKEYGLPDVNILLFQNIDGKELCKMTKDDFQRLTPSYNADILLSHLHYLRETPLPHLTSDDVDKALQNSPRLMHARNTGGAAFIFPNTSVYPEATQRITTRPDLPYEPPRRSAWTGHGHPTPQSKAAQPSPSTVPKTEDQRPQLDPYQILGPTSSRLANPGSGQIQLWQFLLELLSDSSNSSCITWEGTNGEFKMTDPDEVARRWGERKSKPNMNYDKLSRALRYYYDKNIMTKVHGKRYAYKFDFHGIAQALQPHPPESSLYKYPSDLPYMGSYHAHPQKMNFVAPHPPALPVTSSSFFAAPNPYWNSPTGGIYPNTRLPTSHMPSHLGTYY
Method in brief: as §1

[5] = target: ELF1 (Homo sapiens, UniProt P32519 1-619)
Method in brief: as §1

[6] = target: T5, EHF (Homo sapiens, UniProt Q9NZC4 1-300)
T5 sequence: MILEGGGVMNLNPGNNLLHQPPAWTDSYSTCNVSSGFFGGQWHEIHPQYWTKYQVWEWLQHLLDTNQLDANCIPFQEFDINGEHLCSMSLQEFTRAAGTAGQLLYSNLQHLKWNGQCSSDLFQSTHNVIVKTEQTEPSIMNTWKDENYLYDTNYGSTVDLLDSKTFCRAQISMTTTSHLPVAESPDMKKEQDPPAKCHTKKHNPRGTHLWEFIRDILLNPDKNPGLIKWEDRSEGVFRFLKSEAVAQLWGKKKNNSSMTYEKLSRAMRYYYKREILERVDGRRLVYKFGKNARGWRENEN
Method in brief: as §1

[7] = target: SPI1 (Homo sapiens, UniProt P17947 1-270)
Method in brief: as §1

[8] = target: SPIB (Homo sapiens, UniProt Q01892 1-262)
Method in brief: as §1

[9] = target: T6, ELK3 (Homo sapiens, UniProt P41970 1-407)
T6 sequence: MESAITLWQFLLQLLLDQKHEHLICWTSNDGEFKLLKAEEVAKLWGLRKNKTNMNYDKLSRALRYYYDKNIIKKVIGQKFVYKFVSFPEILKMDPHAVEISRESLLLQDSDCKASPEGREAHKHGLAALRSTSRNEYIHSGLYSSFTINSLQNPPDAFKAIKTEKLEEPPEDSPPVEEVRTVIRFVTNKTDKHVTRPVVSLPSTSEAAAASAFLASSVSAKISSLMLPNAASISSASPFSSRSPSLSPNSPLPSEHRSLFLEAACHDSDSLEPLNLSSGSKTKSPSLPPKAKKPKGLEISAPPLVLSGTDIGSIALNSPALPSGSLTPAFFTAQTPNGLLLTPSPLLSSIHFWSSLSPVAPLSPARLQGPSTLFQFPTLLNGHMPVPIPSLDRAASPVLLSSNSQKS
Method in brief: as §1

Chain of SPIB (Q01892 whole entry): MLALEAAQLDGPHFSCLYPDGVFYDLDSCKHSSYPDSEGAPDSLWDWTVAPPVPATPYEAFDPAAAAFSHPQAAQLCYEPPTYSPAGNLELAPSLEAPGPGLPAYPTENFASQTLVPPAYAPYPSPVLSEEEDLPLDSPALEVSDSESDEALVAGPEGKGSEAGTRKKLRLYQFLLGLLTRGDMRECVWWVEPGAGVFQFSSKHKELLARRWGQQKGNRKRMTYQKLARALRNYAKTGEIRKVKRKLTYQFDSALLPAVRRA
Chain of ELF1 (P32519 whole entry): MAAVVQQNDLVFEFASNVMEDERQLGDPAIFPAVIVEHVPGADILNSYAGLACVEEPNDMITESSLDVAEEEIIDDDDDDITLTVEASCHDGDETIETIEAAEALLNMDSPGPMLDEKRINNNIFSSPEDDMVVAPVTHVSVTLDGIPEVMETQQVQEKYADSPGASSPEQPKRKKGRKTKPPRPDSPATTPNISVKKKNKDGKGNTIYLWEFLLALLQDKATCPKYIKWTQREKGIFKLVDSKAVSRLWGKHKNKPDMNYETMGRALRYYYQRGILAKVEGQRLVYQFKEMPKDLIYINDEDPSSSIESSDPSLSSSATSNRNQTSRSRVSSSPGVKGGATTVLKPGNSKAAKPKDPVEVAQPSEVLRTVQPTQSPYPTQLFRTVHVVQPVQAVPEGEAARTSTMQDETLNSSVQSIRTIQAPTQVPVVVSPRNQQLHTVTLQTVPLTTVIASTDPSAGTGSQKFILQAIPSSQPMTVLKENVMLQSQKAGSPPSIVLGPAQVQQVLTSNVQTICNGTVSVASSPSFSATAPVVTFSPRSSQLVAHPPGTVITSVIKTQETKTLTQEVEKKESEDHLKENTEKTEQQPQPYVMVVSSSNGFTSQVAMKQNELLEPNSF

| Sequence | binding signal [1] | binding signal [2] | binding signal [3] | binding signal [4] | binding signal [5] | binding signal [6] | binding signal [7] | binding signal [8] | binding signal [9] |
| --- | --- | --- | --- | --- | --- | --- | --- | --- | --- |
| TGGAAT | 1.36 fold enrichment (6-mer frequency, TF over GST control) | 1.21 fold enrichment (6-mer frequency, TF over GST control) | 1.3 fold enrichment (6-mer frequency, TF over GST control) | 1.25 fold enrichment (6-mer frequency, TF over GST control) | 1.22 fold enrichment (6-mer frequency, TF over GST control) | 1.19 fold enrichment (6-mer frequency, TF over GST control) | 1.25 fold enrichment (6-mer frequency, TF over GST control) | 1.21 fold enrichment (6-mer frequency, TF over GST control) | 1.25 fold enrichment (6-mer frequency, TF over GST control) |
| TCGATA | 1.17 fold enrichment (6-mer frequency, TF over GST control) | 1.03 fold enrichment (6-mer frequency, TF over GST control) | 1.08 fold enrichment (6-mer frequency, TF over GST control) | 1.1 fold enrichment (6-mer frequency, TF over GST control) | 1.11 fold enrichment (6-mer frequency, TF over GST control) | 1.12 fold enrichment (6-mer frequency, TF over GST control) | 1.12 fold enrichment (6-mer frequency, TF over GST control) | 1.03 fold enrichment (6-mer frequency, TF over GST control) | 1.06 fold enrichment (6-mer frequency, TF over GST control) |
| ACTCCT | 1.67 fold enrichment (6-mer frequency, TF over GST control) | 1.55 fold enrichment (6-mer frequency, TF over GST control) | 1.45 fold enrichment (6-mer frequency, TF over GST control) | 1.45 fold enrichment (6-mer frequency, TF over GST control) | 1.57 fold enrichment (6-mer frequency, TF over GST control) | 1.52 fold enrichment (6-mer frequency, TF over GST control) | 1.42 fold enrichment (6-mer frequency, TF over GST control) | 1.57 fold enrichment (6-mer frequency, TF over GST control) | 1.5 fold enrichment (6-mer frequency, TF over GST control) |
| CACCAA | 1.02 fold enrichment (6-mer frequency, TF over GST control) | 1.16 fold enrichment (6-mer frequency, TF over GST control) | 1.03 fold enrichment (6-mer frequency, TF over GST control) | 1.07 fold enrichment (6-mer frequency, TF over GST control) | 1.12 fold enrichment (6-mer frequency, TF over GST control) | 1.06 fold enrichment (6-mer frequency, TF over GST control) | 1.07 fold enrichment (6-mer frequency, TF over GST control) | 1.04 fold enrichment (6-mer frequency, TF over GST control) | 1.15 fold enrichment (6-mer frequency, TF over GST control) |
| ACCTGG | 1.25 fold enrichment (6-mer frequency, TF over GST control) | 1.28 fold enrichment (6-mer frequency, TF over GST control) | 1.25 fold enrichment (6-mer frequency, TF over GST control) | 1.25 fold enrichment (6-mer frequency, TF over GST control) | 1.25 fold enrichment (6-mer frequency, TF over GST control) | 1.22 fold enrichment (6-mer frequency, TF over GST control) | 1.2 fold enrichment (6-mer frequency, TF over GST control) | 1.31 fold enrichment (6-mer frequency, TF over GST control) | 1.23 fold enrichment (6-mer frequency, TF over GST control) |
| TTTGTG | 1.31 fold enrichment (6-mer frequency, TF over GST control) | 1.2 fold enrichment (6-mer frequency, TF over GST control) | 1.13 fold enrichment (6-mer frequency, TF over GST control) | 1.14 fold enrichment (6-mer frequency, TF over GST control) | 1.09 fold enrichment (6-mer frequency, TF over GST control) | 1.15 fold enrichment (6-mer frequency, TF over GST control) | 1.12 fold enrichment (6-mer frequency, TF over GST control) | 1.09 fold enrichment (6-mer frequency, TF over GST control) | 1.17 fold enrichment (6-mer frequency, TF over GST control) |
| TCCGGG | 1.54 fold enrichment (6-mer frequency, TF over GST control) | 1.55 fold enrichment (6-mer frequency, TF over GST control) | 1.35 fold enrichment (6-mer frequency, TF over GST control) | 1.56 fold enrichment (6-mer frequency, TF over GST control) | 1.48 fold enrichment (6-mer frequency, TF over GST control) | 1.48 fold enrichment (6-mer frequency, TF over GST control) | 1.4 fold enrichment (6-mer frequency, TF over GST control) | 1.65 fold enrichment (6-mer frequency, TF over GST control) | 1.46 fold enrichment (6-mer frequency, TF over GST control) |
